# Bioassay records deposited in PubChem BioAssay by The Scripps Research Institute Molecular Screening Center.
# A selection: hits, their analogues and other compounds. The true share with any hit is near 4.1%.
# ABHD5 PLIN5 PPI: ABHD5-PLIN5 interaction inhibitors, primary screen, cell lysate, split luciferase complementation, luminescence; Perilipin-5 (Homo sapiens) + 1-acylglycerol-3-phosphate O-acyltransferase ABHD5 (Homo …; Split G. princeps luciferase complementation, 4 h; inhibition, % at 4 µM; 0.78% of 360,000 active; AID 602281, 2012;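 active = inhibition above the mean inhibition across every tested compound plus 3 SD, cut at about 22% in these data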;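 also: 0% = DMSO only wells and the 100% control is not disclosed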
# Target sequence (Q00G26 whole entry, looked up): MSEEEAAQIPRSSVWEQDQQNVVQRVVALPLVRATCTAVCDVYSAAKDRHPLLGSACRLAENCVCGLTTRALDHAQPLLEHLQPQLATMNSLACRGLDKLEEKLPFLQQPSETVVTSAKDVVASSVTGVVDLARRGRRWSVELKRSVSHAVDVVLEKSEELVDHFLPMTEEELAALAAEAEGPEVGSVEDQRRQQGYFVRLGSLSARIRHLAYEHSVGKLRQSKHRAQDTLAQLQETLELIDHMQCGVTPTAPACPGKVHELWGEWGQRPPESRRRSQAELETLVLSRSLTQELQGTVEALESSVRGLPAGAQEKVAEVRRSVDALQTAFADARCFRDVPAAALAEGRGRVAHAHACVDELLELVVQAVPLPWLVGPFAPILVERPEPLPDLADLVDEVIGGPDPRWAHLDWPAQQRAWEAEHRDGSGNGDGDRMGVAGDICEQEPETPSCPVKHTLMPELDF
# Target sequence (Q8WTS1 whole entry, looked up): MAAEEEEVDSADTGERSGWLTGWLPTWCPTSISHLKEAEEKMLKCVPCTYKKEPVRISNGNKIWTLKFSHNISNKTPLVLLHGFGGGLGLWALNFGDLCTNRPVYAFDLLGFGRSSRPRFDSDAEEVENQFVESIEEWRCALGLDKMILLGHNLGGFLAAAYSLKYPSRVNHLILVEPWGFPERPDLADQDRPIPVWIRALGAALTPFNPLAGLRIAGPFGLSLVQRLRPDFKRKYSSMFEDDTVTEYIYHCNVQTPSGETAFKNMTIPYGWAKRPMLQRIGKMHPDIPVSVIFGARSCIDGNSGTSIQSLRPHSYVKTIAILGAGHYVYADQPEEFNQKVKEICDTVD
# rCAG binder: binders of r(CAG) RNA repeats, primary screen, biochemical, fluorescence. AID 651821, 2012. 1.3% of 370,000 active. inhibition, % at 3 µM. r(CAG) RNA repeat, TO-PRO-1 dye displacement fluorescence;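 active = inhibition above the plate cutoff, the mean of all test compounds on that plate plus 3 SD, cut at about 35% in these data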;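 also: 0% = DMSO alone and 100% = 100 µM mitoxantrone as full dye displacement; higher means more dye released from RNA so lower well fluorescence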
# PRMT1 FP inh: PRMT1 methyltransferase inhibitors, primary screen, biochemical, fluorescence polarization; AID 652257, 2013; recombinant PRMT1, activity-based probe fluorescence polarization; inhibition, % at 2.79 µM; 1.3% of 370,000 active; Protein arginine N-methyltransferase 1 (Homo sapiens), Q99873;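 active = inhibition above about 21% made by adding two undisclosed values, limit read from the data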
# UHRF1 MBD2 ctr: UHRF1 methylated DNA binding inhibitors, primary screen, counter-screen for MBD2 inhibitor project, biochemical, TR-FRET, human UHRF1, single concentration; UHRF1 binding to methylated oligo; inhibition, % at 4.4 µM; 0.75% of 370,000 active; in the data active = inhibition above about 21%;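 also: UHRF1 SRA domain binding a hemimethylated CpG hairpin DNA probe; 0% = median of test compound wells and 100% = reference inhibitor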
# LEDGF integ inh: blockers of LEDGF/p75-dependent integrase strand transfer – biochemical, TR-FRET, high throughput, primary screen. TR-FRET IN-LEDGF/p75 DNA integration, Eu/Cy5. HIV-1 integrase (with human LEDGF/p75). 0.64% of 370,000 active. inhibition, % at 3.7 µM;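 active = inhibition above the screen-wide mean plus 3 SD, cut at about 13% in these data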;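 also: signal is the Cy5 over europium emission ratio at 671 and 618 nm; 0% = plate median of compound wells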
# MBD2 DNA inh: inhibitors of MBD2 binding to methylated DNA, primary screen, biochemical, TR-FRET, DNA-binding domain, human; Methyl-CpG-binding domain protein 2 (Homo sapiens), Q9UBB5; MBD2 binding to methylated oligonucleotide; inhibition, % at 4.4 µM; 0.31% of 370,000 active; AID 686964, 2013; in the data active = inhibition above about 13%
# PRMT1 confirm: PRMT1 methyltransferase inhibitors, confirmation, biochemical, fluorescence polarization, triplicate | shares compounds with PRMT1 FP inh | recombinant His-PRMT1, activity-based probe fluorescence polarization | inhibition, % at 2.79 µM | 42% of 3,300 active | AID 687036, 2013;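 active = mean inhibition across replicates above the hit cutoff derived for the earlier primary screen, cut at about 22% in these data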
# * marks the source's active call; other numbers are inactive results; nt = no result shown.
SMILES,ABHD5 PLIN5 PPI,rCAG binder,PRMT1 FP inh,UHRF1 MBD2 ctr,LEDGF integ inh,MBD2 DNA inh,PRMT1 confirm
COc1cc(N)c(Cl)cc1C(=O)OCC(=O)NCC1CCCCC1,3,1,34*,-1,0,2,-8
CCN(CC)S(=O)(=O)c1cccc(C(=O)N/N=C2\CCCC(=O)C2)c1,6,-11,46*,0,-7,4,-2
O=C1C(CSCc2ccccc2)NC(=S)N1c1ccccc1 (centres undefined),-5,6,27*,11,2,0,68*
COc1ccc(-c2nc(CSCC(=O)NC3CCCc4ccccc43)c(C)o2)cc1 (centres undefined),1,1,29*,3,-1,1,26*
C=CS(=O)(=O)N[C@@H](CSSC[C@H](NS(=O)(=O)C=C)C(=O)OC)C(=O)OC,nt,0,12,-1,-5,1,nt
C[C@@H]1CCCN1c1cccc2c1S(=O)(=O)N(C1CC1)CCCO2,nt,6,5,5,-4,1,nt
CCN=C1NC(c2ccc(F)cc2)C(C(=O)OC)=C(C)N1Cc1cccc(C(F)(F)F)c1 (centres undefined),nt,7,-4,0,-1,0,nt
Cc1ccc2nc(-c3ccc(NC(=O)CCN4C(=O)c5ccccc5C4=O)cc3)sc2c1,9,6,6,-1,-4,5,nt
COc1cc(CNCCO)cc(Cl)c1OCc1ccccc1Cl,9,-2,6,2,-4,-1,nt
O=C(N/N=C/c1ccc(N2CCOCC2)cc1)c1ccc(NS(=O)(=O)c2cccs2)cc1,-5,19,2,-2,0,-7,nt
CCOC(=O)CSC(=S)NC(=O)c1ccc(OC)cc1,-5,-3,27*,4,-3,3,100*
COc1ccc(N2C(=O)CC(N3CCCCC3)C2=O)cc1 (centres undefined),14,-1,80*,-1,1,4,0
CCCCN1C(=O)N(C)C2NC(=O)NC21 (centres undefined),-2,-1,0,-2,-3,3,nt
CCOC(=O)Cc1csc(-n2sc3ccccc3c2=O)n1,19,20,88*,3,2,-5,89*
CCCCN=C1NN=C(c2ccc3c(c2)OCCO3)CS1,-14,0,6,-4,-2,-3,nt
O=c1c2cc(F)ccc2sn1-c1ccccc1Cl,-8,1,61*,2,-4,-5,95*
COC(=O)[C@@]12CCCCC3=C1N(CCC3)C(=O)[C@H]2CC(=O)NCCC(C)C,nt,1,-3,-4,2,-3,nt
S=c1nc(-c2cc(Cl)ccc2Cl)[nH][nH]1,-6,27,56*,-1,-3,-2,47*
Cc1cccc(N=C2NC(=O)/C(=C/c3cccn3C)S2)c1C,-5,7,-4,-2,-2,0,nt
COc1ccc(NC(=O)CS(=O)(=O)c2cn(CC(=O)N3CCOCC3)c3ccccc23)cc1OC,-13,-1,35*,1,-5,4,21*
C=CCN1[C@@H](CC(C)C)COc2cccc(F)c2S1(=O)=O,nt,0,3,2,0,2,nt
CC[C@@]1(O)C(=O)OCc2c1cc1n(c2=O)Cc2cc3c(CN(C)C)c(O)ccc3nc2-1,5,-50,107*,-18,3,-7,109*
CCOc1ccc(-n2c(SCC(=O)NN=Cc3ccc(C(=O)O)cc3)nnc2-c2cccnc2)cc1,nt,15,0,-3,2,-1,nt
O=C(CSc1nccn(-c2ccc3c(c2)OCCO3)c1=O)Nc1ccccc1,4,2,45*,-3,1,3,24*
O=C1CCC[C@H]2C[C@H](NCc3cccc(Cl)c3)CC[C@]23CCCN13,nt,nt,-2,-3,2,-2,nt
SMILES,ABHD5 PLIN5 PPI,rCAG binder,PRMT1 FP inh,UHRF1 MBD2 ctr,LEDGF integ inh,MBD2 DNA inh,PRMT1 confirm
CC(=O)N(C)/C=C1\Sc2ccccc2C1=O,-4,4,78*,5,1,-5,17
CC(=O)Nc1ccc(SC(C)C(=O)NC(N)=O)cc1 (centres undefined),-3,1,39*,0,1,8,31*
O=C(O)CCc1ccc(-c2cccs2)n1CCC(=O)O,8,11,16,5,-1,-1,nt
COc1cc(/C=C2\SC(=Nc3ccccc3)NC2=O)cc(Cl)c1O,7,-12,-10,-11,-2,-5,nt
COc1ccc(NC(=O)CN(C)C(=O)CNC(=O)c2sc3ccccc3c2Cl)cc1,9,5,1,2,-10,2,nt
CCC(=O)OCC(=O)Nc1ccc(OC)cc1[N+](=O)[O-],0,-1,-4,-3,4,1,nt
Cc1nc2ccc(NC3=NCCCCC3)cc2s1,-8,1,61*,3,-1,-1,37*
Cc1[nH]nc2c1C1(CCN(Cc3ccccc3)CC1)C(C#N)=C(N)O2,-6,-15,34*,-9,3,1,1
CCN(c1ccc(NS(=O)(=O)c2cc(Cl)ccc2Cl)cc1)C(C)C,-9,14,32*,3,2,7,12
Cc1ccc(-c2nn(-c3cccc(F)c3)cc2CN(Cc2nccn2C)C(C)C)o1,9,0,41*,2,6,-3,1
Cc1cccc(-n2c(O)c(C=Nc3ccccc3O)c3ccccc3c2=O)n1,5,10,-1,-5,-3,-4,nt
O=C(NCCc1c[nH]c2ccccc12)OCc1cn(Cc2cccc(C(F)(F)F)c2)nn1,nt,1,-2,-3,3,-1,nt
COc1ccc2cc(C3CC(c4ccco4)=NN3S(=O)(=O)c3ccccc3)c(Cl)nc2c1 (centres undefined),-1,28,29*,-5,10,-5,2
OCc1ccccc1OCc1ccccc1,nt,2,0,1,-1,1,nt
O=C(Nc1cccc(C(=O)O)c1)/C(=C\c1ccco1)NC(=O)c1ccc(Br)o1,12,14,34*,5,10,-2,1
